DRD3 antagonist: D3 dopamine receptor (human) antagonism; D3R cells, DiscoveRx beta-arrestin luminescence, antagonist mode; hits give low values; max response, negative = inhibition, %; actives 2.5% (n = 360,000); in the data active = max response below about -50%; inconclusive = no clear call, values can overlap the other calls
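Cells expressing the human receptor were seeded at 1500 cells/well, incubated overnight at 37 degrees C in 5% CO2, then exposed to library compounds with dopamine controls for 90 minutes at 37 degrees C before luminescent detection.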
D1 potentiator: human D1 dopamine receptor positive modulation; HEK293 TREx D1 cells, calcium flux, dopamine EC20 potentiation; actives 0.036% (n = 360,000); potentiation, % at 10 µM; in the data active = potentiation above about 30%
Target sequence (P21728 whole entry, looked up): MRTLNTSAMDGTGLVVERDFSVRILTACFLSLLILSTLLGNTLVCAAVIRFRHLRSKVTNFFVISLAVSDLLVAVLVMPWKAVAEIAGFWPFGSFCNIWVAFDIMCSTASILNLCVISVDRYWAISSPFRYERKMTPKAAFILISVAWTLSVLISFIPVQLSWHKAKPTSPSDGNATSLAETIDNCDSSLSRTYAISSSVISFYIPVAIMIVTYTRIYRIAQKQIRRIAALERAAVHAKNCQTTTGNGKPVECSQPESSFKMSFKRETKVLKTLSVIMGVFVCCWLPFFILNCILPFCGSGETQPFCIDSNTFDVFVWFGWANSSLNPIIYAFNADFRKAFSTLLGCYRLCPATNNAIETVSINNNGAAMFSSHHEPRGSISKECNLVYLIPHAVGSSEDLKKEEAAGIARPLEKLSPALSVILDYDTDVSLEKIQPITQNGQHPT
D1 antag: human D1 dopamine receptor antagonism | HEK293 TREx D1 cells, calcium flux, dopamine EC80; hits give low values | activity change, negative = inhibition, % at 10 µM | actives 3.2% (n = 360,000) | AID 504652; in the data active = activity change below about -30%
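Tetracycline-induced HEK293 T-REx cells with force-coupled D1 receptor were loaded with a no-wash calcium dye. Compound was added after a 10 s baseline and read kinetically for 180 s; EC80 dopamine was then added and calcium flux followed another 180 s.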
D1 ag: activates the human D1 dopamine receptor; P21728; HEK293 T-REx D1 cells, calcium flux, agonist mode; activation, % at 2 µM; actives 1% (n = 360,000); AID 504660; in the data active = activation above about 30%
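Inducible HEK293 T-REx D1 cells, force-coupled to calcium signalling, were plated at 4000 cells/well with tetracycline and held overnight at 30 C. After no-wash calcium dye loading, compound-evoked calcium rise over 180 s flagged agonists.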
D3 ag: D3 dopamine receptor (human) agonism; P35462; D3R DiscoveRx beta-arrestin cells, luminescence, 90 min; max activation, %; actives 0.58% (n = 410,000); in the data active = max activation above about 30%
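Agonist-mode cell screen: cells plated at 1500/well and incubated overnight at 37 °C, then exposed to library compounds for 90 min at 37 °C. Detection reagent was added for 30–60 min at room temperature, and luminescence was read.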
A number is an active result; - = inactive; ? = inconclusive; . = no result given. The list is not random: actives were taken first. Their share in the collection is about 6%.

SMILES	DRD3 antagonist	D1 potentiator	D1 antag	D1 ag	D3 ag
Cc1ccc(CN2C3CCCC2CC(NC(=S)NCc2ccccc2)C3)cc1 (configuration not stated)	-94.3	-	-74.9	34.5	-
Fc1cccc(F)c1CN1CCN(c2ccc(Cl)cc2)CC1	-	-	-	-	-
CCc1ccc(CN2CCN(Cc3ccc(SC)cc3)CC2)cc1	?	-	-	-	-
COc1ccc2[nH]c(C)c(CCNCc3cc(OC)c(OC)c(OC)c3)c2c1	-	-	-	-	-
COC(=O)C1=C(c2ccc(F)cc2OCc2ccccc2)C[C@@H]2CC[C@H]1N2C(=O)NC1CCN(Cc2ccccc2)CC1	-108.2	-	.	-	-
CN1CCN(CC#CCOc2ccc(Cl)cc2)CC1	-	-	-	-	-
CN1CCN(c2cc(N3CCCC3)c([N+](=O)[O-])cc2F)CC1	-78.5	-	-	-	-
COc1ccc(/C=C/c2nc3ccccc3c(=O)n2-c2ccc(C)cc2)cc1O	.	-	-	-	-
Fc1ccc(CCNCc2ccc(Cl)c(Cl)c2)cc1	-72.1	-	-	-	-
O=c1[nH]c(=O)n(-c2cccc3ccccc23)c(O)c1C=NCc1ccc2c(c1)OCO2	-63	-	-	-	-
CNC(=O)Oc1ccccc1C(=O)Nc1ccccc1	.	.	.	.	-
O=C(COc1ccccc1)N1CCN(C2CCCC2)CC1	?	-	-	-	-
CCOC(C(=O)OCCCN(CC)CC)(c1ccccc1)c1ccccc1	-55	-	-	-	-
CN1CCN(Cc2ccc3ccccc3c2)CC1	-	-	-	-	-
O=C(COc1cccc(Cl)c1)N1CCN(CCc2ccncc2)CC1	.	-	-	-	-
OC[C@@H](O)[C@H]1O[C@@H]2O[C@@H](C(Cl)(Cl)Cl)O[C@@H]2[C@H]1O	.	.	.	.	-
C[n+]1c(-c2ccccc2)c2cc(N)ccc2c2ccc(N)cc21	-	-	-	-	-
COc1ccc2c(c1)/C(=C/c1cnc[nH]1)C(=O)N2	-	-	-34.1	-	-
CCC1=CCN(CCc2c(C)[nH]c3ccccc23)CC1	-63.4	.	.	.	-
COc1cc(OC)c(OC)cc1CNCCc1cccc(F)c1	-	-	-	-	-
O=c1c2ccccc2nc(/C=C\c2cccc(Br)c2)n1-c1ccc(O)cc1	.	-	-	-	-
Cc1ccccc1-n1c(CF)nc2ccc(N)cc2c1=O	.	.	.	.	-
O=C(O)Cn1cc(/C=C2\C(=O)NC(=O)N(c3ccc(Br)cc3)C2=O)c2ccccc21	-	-	-31.0	-	-
Clc1ccc2c(c1)C(c1ccccc1)=NCc1nncn1-2	.	.	.	.	-
c1cc(C2N3CCCN2CC3)ccn1 (configuration not stated)	-	-	-44	-	-
SMILES	DRD3 antagonist	D1 potentiator	D1 antag	D1 ag	D3 ag
CN1CCN(CCC(C#N)(c2ccccc2)c2ccccc2)CC1	-80	-	-	-	-
COC(=O)C1=C(c2ccc(C(C)=O)cc2)C[C@@H]2CC[C@H]1N2C(=O)NC(C)C	-	-	-91.3	-	-
COc1ccc(-n2c(/C=C\c3ccccc3F)nc3ccccc3c2=O)c(OC)c1	.	-	-	-	-
C=C(C)[C@@]12OC3(c4ccccc4)O[C@@H]1C1[C@@H]4O[C@]4(CO)[C@@H](O)[C@]4(O)C(=O)C(C)=C[C@H]4[C@@]1(O3)[C@H](C)[C@H]2OC(=O)/C=C/C=C/c1ccccc1 (some centres not stated)	-61	.	.	.	-
c1ccc(CN2CCc3nc4ccccc4cc3C2)cc1	-	-	-	-	60
CCOc1ccc(N2C(=O)NC(=O)/C(=C\c3ccccc3[N+](=O)[O-])C2=O)cc1	-	-	-45.6	-	-
O=C(CCl)c1ccc(Oc2ccc(C(=O)CCl)cc2)cc1	.	.	.	.	-
CCCC1(CCC)C(=O)NC(=Nc2ccc(C)cc2)NC1=O	.	-	-	-	.
COC(=O)C[C@]1(C(=O)OC)CN(C#N)N(c2ccc(Cl)cc2)C12c1ccccc1-c1ccccc12	-74.5	-	-	-	-
O=C(COc1ccccc1Cl)N1CCN(CCc2ccccn2)CC1	.	-	-	-	-
O=C(Nc1ccc2c(c1)OCO2)c1cccn(Cc2ccc(F)cc2)c1=O	.	-	.	-	-
O=C(c1ccc(Cl)cc1)C1CCCN(Cc2ccc3c(c2)OCCO3)C1 (configuration not stated)	-	-	-	-	-
CC1(C)CN=C(Nc2ccc(F)c(Cl)c2)S1	-	-	-	34	-
Cc1ccc(CN2CCN(C)CC2)c(C)c1	-	-	-	-	-
COc1ccc(CN2CCN(c3ccccc3F)CC2)cc1O	-70.2	-	-	-	-
COc1cc(CNCCc2c[nH]c3ccccc23)cc(OC)c1	-68.5	-	-	-	-
FC(F)(F)c1ccc2c(c1)N(CCCN1CCN(CCCl)CC1)c1ccccc1S2	-78	-	.	-	-
Cc1cccc(CN2CCN(Cc3ccc(Cl)cc3)CC2)c1	-64	-	-	-	-
C[C@]12CC[C@@H]3c4ccc(OC(=O)N(CCCl)CCCl)cc4CC[C@H]3[C@@H]1CC[C@@H]2OP(=O)(O)O	.	.	.	.	-
Cc1cccc(OCC(=O)N2CCN(Cc3ccncc3)CC2)c1	-77	-	-	-	-
CC(C)NC(C)Cc1ccc(I)cc1 (configuration not stated)	-89	-	-	-	-
N#CC1(N2CCCCC2)CCCCC1	.	.	.	.	-
CC(=O)OC1N=C(c2ccccc2)c2ccccc2NC1=O (configuration not stated)	-50.4	-	-	-	-
Nc1ccc2ccc3cccc[n+]3c2c1	-	-	-	131.1	-
CN1C(=O)C(=Cc2cc([N+](=O)[O-])ccc2N2CCCCC2)C(=O)N(C)C1=O	-	-	-	-	-
SMILES	DRD3 antagonist	D1 potentiator	D1 antag	D1 ag	D3 ag
c1ccc2c(CCNCc3ccc4c(c3)OCO4)c[nH]c2c1	-68.2	-	-42.7	98.6	-
COc1ccccc1N1CCN(Cc2ccc(Cl)cc2Cl)CC1	-84.7	-	-	-	-
CC(C)(C)c1cc(C=C(C#N)C#N)cc(C(C)(C)C)c1O	-	-	-	-	50
CSc1ccc(CN2CCN(C(=O)COc3ccc(C)cc3)CC2)cc1	?	-	-	-	-
O=C(Nc1cccc(Cl)c1)OC1CN2CCC1CC2 (configuration not stated)	-	-	-38	-	-
Cn1cc(C(=O)N2CCCCC2)c2ccccc21	-	-	-30	-	-
O=[N+]([O-])c1cccc(CN2CCN(Cc3ccc(Br)cc3)CC2)c1	-102	-	-	-	-
COCCCNC(=O)c1c(NC(=O)c2ccccc2Cl)n(Cc2ccccc2)c2nc3ccccc3nc12	?	-	-	39.8	-
CC(=O)O[C@H]1C[C@H](O[C@H]2[C@@H](O)C[C@H](O[C@H]3[C@@H](O)C[C@H](OC4CC[C@@]5(C)C(CC[C@@H]6[C@@H]5CC[C@]5(C)[C@@H](C7=CC(=O)OC7)[C@@H](O)C[C@]65O)C4)O[C@@H]3C)O[C@@H]2C)O[C@H](C)[C@H]1O[C@@H]1O[C@H](CO)[C@@H](O)[C@H](O)[C@H]1O (some centres not stated)	.	.	.	.	-
COC(=O)C1=C(c2ccc(F)cc2OCc2ccccc2)C[C@@H]2CC[C@H]1N2C(=O)NCc1ccccc1	-	-	-	-	-
CCCCNC(C)(C)[P+](=O)O	.	.	.	.	-
